Experiment [1] concerns the target mouse Estrogen Receptor alpha (Era), Esr1 (gene 13982) (UniProt P19785). The experiment can be described thus: NVS_NR_mERa: NovaScreen (NVS) Nuclear Receptor Binding Assay for mouse Estrogen Receptor alpha (Era) (AID 2283378).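 Note: hit means loss of bound radioligand signal relative to DMSO.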 The method, boiled down: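 Test chemicals competed against a specific radioligand for binding to cell-free mouse Era. Duplicate wells at 25 uM were read 18 hours later by filter-based radiodetection, with loss of signal against DMSO scored as activity.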

Experiment [2] deals with Estrogen receptor beta (Homo sapiens) (UniProt Q92731). The experiment in a line: OT_ER_ERbERb_1440: Odyssey Thera (OT) 24-hour HEK293T Protein-Complementation Assay for Estrogen Receptor-beta/-beta Homodimer (AID 2283380).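 Note: scored as signal increase over DMSO baseline for both agonists and antagonists.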 Put shortly: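 HEK293T cells stably expressing ER beta LBD (aa 310-547) homodimer fragment-complementation reporter, dosed 24 h. Cells formaldehyde-fixed, Draq5-stained; gain in nuclear (agonist) or nuclear plus cytoplasmic (antagonist) fluorescence versus DMSO read by laser scanning cytometry.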
Chain of Estrogen receptor beta (Homo sapiens) (Q92731 whole entry, looked up, the tested form may be a part): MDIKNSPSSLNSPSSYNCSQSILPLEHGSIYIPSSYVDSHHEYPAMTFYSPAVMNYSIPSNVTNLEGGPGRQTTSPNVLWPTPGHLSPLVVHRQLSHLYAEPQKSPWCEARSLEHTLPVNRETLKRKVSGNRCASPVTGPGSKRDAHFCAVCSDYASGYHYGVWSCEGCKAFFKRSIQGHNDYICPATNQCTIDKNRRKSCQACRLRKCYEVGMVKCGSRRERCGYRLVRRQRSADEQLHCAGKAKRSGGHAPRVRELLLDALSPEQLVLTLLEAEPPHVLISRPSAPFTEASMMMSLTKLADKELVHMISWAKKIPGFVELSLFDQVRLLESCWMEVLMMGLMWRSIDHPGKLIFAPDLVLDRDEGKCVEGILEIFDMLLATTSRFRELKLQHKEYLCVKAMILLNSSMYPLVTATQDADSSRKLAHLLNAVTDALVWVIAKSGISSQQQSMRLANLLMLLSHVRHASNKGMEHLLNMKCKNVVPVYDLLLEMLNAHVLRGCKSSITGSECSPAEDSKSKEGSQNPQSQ

The target in experiment [3] is Estrogen receptor (Homo sapiens) (UniProt P03372). The experiment in a line: OT_ERa_GFPERaERE_0480: Odyssey Thera (OT) 8-hour HeLa Transcription Induction Assay for Estrogen Receptor (AID 2283381; active = hit-call score of the fitted dose curve at least 0.9, where 1 is the maximum; inactive = score below 0.9). Put shortly: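 Fluorescence microscopy with high-content image analysis measures ERE-driven GFP induction in HeLa cells at 8 h post-dose. Increases fitted against DMSO baseline.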
Chain of Estrogen receptor (Homo sapiens) (P03372 whole entry, looked up): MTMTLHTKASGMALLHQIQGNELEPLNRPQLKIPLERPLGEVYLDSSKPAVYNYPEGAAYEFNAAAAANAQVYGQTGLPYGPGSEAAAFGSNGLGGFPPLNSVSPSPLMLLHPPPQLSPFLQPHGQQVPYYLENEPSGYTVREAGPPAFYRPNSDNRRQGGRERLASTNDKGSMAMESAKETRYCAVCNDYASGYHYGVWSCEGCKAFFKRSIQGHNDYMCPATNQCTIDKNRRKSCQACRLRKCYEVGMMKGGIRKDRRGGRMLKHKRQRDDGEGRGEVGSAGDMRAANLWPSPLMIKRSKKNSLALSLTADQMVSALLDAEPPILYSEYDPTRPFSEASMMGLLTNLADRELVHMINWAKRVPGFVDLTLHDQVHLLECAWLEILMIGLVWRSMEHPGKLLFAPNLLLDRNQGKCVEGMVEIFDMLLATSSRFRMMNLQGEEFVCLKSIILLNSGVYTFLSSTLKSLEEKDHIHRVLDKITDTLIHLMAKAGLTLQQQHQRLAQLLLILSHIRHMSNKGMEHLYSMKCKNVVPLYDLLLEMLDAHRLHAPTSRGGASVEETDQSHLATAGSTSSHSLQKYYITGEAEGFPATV

The target is the same in experiment [4]. The experiment in a line: OT_ERa_GFPERaERE_0120: Odyssey Thera (OT) 2-hour HeLa Transcription Induction Assay for Estrogen Receptor (AID 2283382). The method, boiled down:
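Fluorescence-microscopy images of the GFP-ERα/ERE reporter, scored by high-content image algorithms, give the readout. HeLa exposure lasted 2 h, and only signal increase over DMSO was fitted.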

Experiment [5] addresses Bile acid receptor (Homo sapiens) (UniProt Q96RI1). The experiment in a line: OT_FXR_FXRSRC1_1440: Odyssey Thera (OT) 24-hour HEK293T Protein-Complementation Assay for Farnesoid X receptor/SRC-1 Co-activator (AID 2283384). The method, boiled down:
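Protein-fragment complementation: FXR and SRC-1 fused to reporter fragments that reassemble on interaction, read by fluorescence intensity. Human HEK293T cells measured 24 h post-dose; positive-direction fit versus DMSO.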

The target of experiment [6] is Retinoic acid receptor RXR-alpha (Homo sapiens) (UniProt P19793). The experiment can be described thus: OT_NURR1_NURR1RXRa_0480: Odyssey Thera (OT) 8-hour HEK293T Protein Complementation Assay for Nurr1/retinoid X receptor (RXR) (AID 2283385). The method, boiled down:
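Interaction of Nurr1 with RXRα read as reconstituted reporter fluorescence in a HEK293T fragment-complementation system, 8 h post-treatment; increase over DMSO baseline analysed.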

The target is the same in experiment [7]. The experiment in a line: OT_NURR1_NURR1RXRa_1440: Odyssey Thera (OT) 24-hour HEK293T Protein Complementation Assay for Nurr1/retinoid X receptor (RXR) (AID 2283386). Put shortly:
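Gain in fluorescence, fitted relative to DMSO, reflects Nurr1–RXRα association in HEK293T cells after 24 h dosing. Bait and prey are each linked to a reporter-protein fragment that reassembles on interaction.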

For experiment [8], the target named is Peroxisome proliferator-activated receptor gamma (Homo sapiens) (UniProt P37231). The experiment in a line: OT_PPARg_PPARgSRC1_0480: Odyssey Thera (OT) 8-hour Protein-Complementation Assay for Peroxisome Proliferator-activated Receptor Gamma / SRC-1 Co-activator (AID 2283387).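 Note: nuclear to cytoplasmic split Venus YFP fluorescence ratio reporting PPARg SRC-1 interaction.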 The method, boiled down: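 Protein-fragment complementation of split Venus YFP reports PPARg/SRC-1 interaction in HEK293T (transfected 48 h before treatment), exposed 8 h. Readout: N/C fluorescence ratio at 488 nm from imaging, Draq5 for segmentation, positive fit relative to DMSO.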
Chain of Peroxisome proliferator-activated receptor gamma (Homo sapiens) (P37231 whole entry, looked up, the tested form may be a part): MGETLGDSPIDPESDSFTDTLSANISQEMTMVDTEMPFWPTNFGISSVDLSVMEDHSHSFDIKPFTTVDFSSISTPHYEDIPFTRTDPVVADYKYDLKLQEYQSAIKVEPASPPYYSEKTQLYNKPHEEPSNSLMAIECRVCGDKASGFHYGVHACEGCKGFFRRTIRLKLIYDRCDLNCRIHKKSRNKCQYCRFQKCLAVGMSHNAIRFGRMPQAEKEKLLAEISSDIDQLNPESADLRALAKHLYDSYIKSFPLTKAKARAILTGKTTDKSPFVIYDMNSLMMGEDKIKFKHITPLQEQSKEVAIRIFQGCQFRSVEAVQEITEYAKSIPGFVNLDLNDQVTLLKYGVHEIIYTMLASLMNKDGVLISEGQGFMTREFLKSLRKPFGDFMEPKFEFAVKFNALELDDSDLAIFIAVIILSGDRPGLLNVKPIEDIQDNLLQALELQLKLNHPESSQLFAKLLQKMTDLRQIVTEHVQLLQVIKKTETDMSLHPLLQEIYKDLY

The target is the same in experiment [9]. The experiment can be described thus: OT_PPARg_PPARgSRC1_1440: Odyssey Thera (OT) 24-hour Protein-Complementation Assay for Peroxisome Proliferator-activated Receptor Gamma/ SRC-1 Co-activator (AID 2283388).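 Note: nuclear to cytoplasmic ratio of reconstituted Venus YFP fluorescence in fixed imaged cells.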 Put shortly:
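Transient HEK293T, YFP fragments 1-158/159-239 (mutant IFP1/IFP2) fused to PPARg/SRC-1; 24 h dosing; fix 4% formaldehyde, Draq5; Opera imaging 488/635 nm; N/C ratio, gain vs DMSO.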

Experiment [10] is described as follows: CEETOX_H295R_11DCORT: CeeTox H295R High-throughput Steroidogenesis Assay for 11-Deoxycortisol (11DCORT) (AID 2283432; active = hit-call score of the fitted dose curve at least 0.9, where 1 is the maximum; inactive = score below 0.9;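 for AC50: 11-deoxycortisol secreted into the medium measured by LC-MS/MS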). Particulars: actives raise or lower the signal. Put shortly:
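Human adrenal H295R cells were prestimulated with 10 uM forskolin for 48 h, then exposed to test chemical (0.1% DMSO final) for 48 h. Medium 11-deoxycortisol was quantified by MTBE extraction and HPLC-MS/MS; bidirectional fitting relative to DMSO.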

Experiment [11] is described as follows: CEETOX_H295R_OHPREG: CeeTox H295R High-throughput Steroidogenesis Assay for OH-Pregnenolone (OHPREG) (AID 2283434; active = hit-call score of the fitted dose curve at least 0.9, where 1 is the maximum; inactive = score below 0.9). Particulars: actives raise or lower the signal. Put shortly: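 H295R, 10 uM forskolin pre-stim 48 h; test chemical 48 h, 0.1% DMSO final. MTBE extraction, reverse-phase C18 HPLC-ESI+ MS/MS of medium. Gain/loss vs DMSO; viability by MTT in same wells.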

Experiment [12] in a line: CEETOX_H295R_CORTIC: CeeTox H295R High-throughput Steroidogenesis Assay for Corticosterone (CORTIC) (AID 2283437; active = hit-call score of the fitted dose curve at least 0.9, where 1 is the maximum; inactive = score below 0.9;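 note: corticosterone secreted into medium quantified by mass spectrometry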). Particulars: actives raise or lower the signal. Put shortly: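 48 h forskolin (10 uM) prestim, then 48 h chemical exposure, final DMSO 0.1%. Readout: corticosterone in medium by LC-MS/MS after MTBE extraction. Gain/loss fit vs DMSO; MTT viability in same wells.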

A short description of experiment [13]: CEETOX_H295R_CORTISOL: CeeTox H295R High-throughput Steroidogenesis Assay for Cortisol (AID 2283438; active = hit-call score of the fitted dose curve at least 0.9, where 1 is the maximum; inactive = score below 0.9;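 note: cortisol secreted into medium quantified by LC-MS/MS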). Particulars: actives raise or lower the signal. Put shortly:
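Cortisol measured by HPLC-MS/MS after MTBE extraction of medium from H295R cells exposed 48 h to chemical (0.1% DMSO), following 48 h prestimulation with 10 uM forskolin. Viability assessed by MTT in the same wells.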

A short description of experiment [14]: CEETOX_H295R_DOC: CeeTox H295R High-throughput Steroidogenesis Assay for DOC (AID 2283439; active = hit-call score of the fitted dose curve at least 0.9, where 1 is the maximum; inactive = score below 0.9). Particulars: actives raise or lower the signal. Put shortly: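 11-Deoxycorticosterone quantified in medium by MTBE extraction and HPLC-MS/MS after 48 h chemical exposure (0.1% DMSO) of forskolin-primed (10 uM, 48 h) H295R cells. Same-well MTT viability; data fitted bidirectionally against DMSO.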

Experiment [15] can be described thus: CEETOX_H295R_ESTRADIOL: CeeTox H295R High-throughput Steroidogenesis Assay for Estradiol (AID 2283440; active = hit-call score of the fitted dose curve at least 0.9, where 1 is the maximum; inactive = score below 0.9;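 note: estradiol secreted into medium quantified by LC-MS/MS after dansyl derivatisation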). The note with it: actives raise or lower the signal. Put shortly:
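Following OECD 456 with minor changes, H295R cells received 10 uM forskolin for 48 h and then test chemical for 48 h. Hormone output was read by HPLC-MS/MS, with cytotoxic concentrations diluted until MTT viability reached ≥70%.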

The target of experiment [16] is human Norepinephrine Transporter (NET), SLC6A2 (gene 6530) (UniProt P23975). The experiment can be described thus: NVS_TR_hNET: NovaScreen (NVS) Transporter Assay for human Norepinephrine Transporter (NET) (AID 2283377).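 For AC50: displacement of radioligand from human NET seen as loss of scintillation signal.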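 Note: cell-free membrane protein extracted from CHO cells expressing human NET.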 Put shortly: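 CHO cell extracts expressing the transporter; tritiated or iodinated tracer displaced competitively; filtration plus scintillation readout at 1 h. Single-point duplicates at 25 uM, concentration series for follow-up; activity = signal drop relative to DMSO.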
Chain of human Norepinephrine Transporter (NET), SLC6A2 (gene 6530) (P23975 whole entry, looked up): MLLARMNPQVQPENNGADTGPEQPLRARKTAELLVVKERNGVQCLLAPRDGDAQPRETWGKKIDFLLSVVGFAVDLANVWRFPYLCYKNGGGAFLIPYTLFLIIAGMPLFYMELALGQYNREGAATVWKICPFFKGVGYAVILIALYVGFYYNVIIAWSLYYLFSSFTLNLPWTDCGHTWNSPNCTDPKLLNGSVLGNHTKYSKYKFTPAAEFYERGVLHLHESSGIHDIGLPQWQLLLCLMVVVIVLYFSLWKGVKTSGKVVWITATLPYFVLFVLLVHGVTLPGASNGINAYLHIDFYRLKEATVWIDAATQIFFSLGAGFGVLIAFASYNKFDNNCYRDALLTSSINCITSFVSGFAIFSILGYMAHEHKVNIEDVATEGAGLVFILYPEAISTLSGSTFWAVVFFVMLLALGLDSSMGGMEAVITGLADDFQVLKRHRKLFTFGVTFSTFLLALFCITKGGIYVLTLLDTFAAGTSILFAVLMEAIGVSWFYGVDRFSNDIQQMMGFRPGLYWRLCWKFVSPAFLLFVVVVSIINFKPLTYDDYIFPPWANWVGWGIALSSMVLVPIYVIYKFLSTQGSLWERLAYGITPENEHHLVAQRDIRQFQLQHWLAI

For experiment [17], the target named is Bile acid receptor (Homo sapiens) (UniProt Q96RI1). The experiment in a line: OT_FXR_FXRSRC1_0480: Odyssey Thera (OT) 8-hour HEK293T Protein-Complementation Assay for Farnesoid X receptor/SRC-1 Co-activator (AID 2283383). The method, boiled down:
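Binding of FXR to coactivator SRC-1 was read as fluorescence from a reconstituted split reporter in HEK293T cells, 8 h after chemical addition. Only increases in signal versus DMSO were fit.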

Experiment [18] has as its target Agonist Androgen Response Element (ARE), AR (gene 367) (UniProt P10275). The experiment in a line: OT_AR_ARELUC_AG_1440: Odyssey Thera (OT) 24-hour CHO-K1 Luciferase Assay for Agonist Androgen Response Element (ARE) (AID 2283379). The method, boiled down:
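Gain-of-signal reporter endpoint: cells (CHO-K1, hamster) are treated 24 h, luciferin/ATP reagent added, and luminescence compared with DMSO baseline.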

The nature of experiment [19]: CEETOX_H295R_ANDR: CeeTox H295R High-throughput Steroidogenesis Assay for Androstenedione (ANDR) (AID 2283436; active = hit-call score of the fitted dose curve at least 0.9, where 1 is the maximum; inactive = score below 0.9). Particulars: actives raise or lower the signal. Put shortly: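 48 h chemical exposure, H295R cells, DMEM/F12 + ITS+ and Nu-Serum. Medium androstenedione: MTBE extraction, C18 reverse-phase HPLC, ESI+ MS/MS. Fit bidirectional vs DMSO; MTT viability in same wells.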

In experiment [20] the target is rat Serotonin Transporter (SERT), Slc6a4 (gene 25553) (UniProt P31652). The experiment can be described thus: NVS_TR_rSERT: NovaScreen (NVS) Transporter Assay for rat Serotonin Transporter (SERT) (AID 2283375). Put shortly:
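Steps: rat forebrain membranes dosed with chemical (25 uM duplicate primary; concentration series for actives); 1 h incubation; labelled ligand bound, filtered, counted by scintillation. Activity scored as signal loss vs DMSO.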

Each structure is given as a SMILES string. Records with an inconclusive call do not appear. Where a structure was tested more than once in an assay, its records may differ in their call. Calls of active or inactive are those of the source. Rule for the calls, unless noted: active = hit-call score of the fitted dose curve at least 0.9, where 1 is the maximum; inconclusive = response in the unintended direction; inactive = score below 0.9.

Chain of Bile acid receptor (Homo sapiens) (Q96RI1 whole entry, looked up, the tested form may be a part): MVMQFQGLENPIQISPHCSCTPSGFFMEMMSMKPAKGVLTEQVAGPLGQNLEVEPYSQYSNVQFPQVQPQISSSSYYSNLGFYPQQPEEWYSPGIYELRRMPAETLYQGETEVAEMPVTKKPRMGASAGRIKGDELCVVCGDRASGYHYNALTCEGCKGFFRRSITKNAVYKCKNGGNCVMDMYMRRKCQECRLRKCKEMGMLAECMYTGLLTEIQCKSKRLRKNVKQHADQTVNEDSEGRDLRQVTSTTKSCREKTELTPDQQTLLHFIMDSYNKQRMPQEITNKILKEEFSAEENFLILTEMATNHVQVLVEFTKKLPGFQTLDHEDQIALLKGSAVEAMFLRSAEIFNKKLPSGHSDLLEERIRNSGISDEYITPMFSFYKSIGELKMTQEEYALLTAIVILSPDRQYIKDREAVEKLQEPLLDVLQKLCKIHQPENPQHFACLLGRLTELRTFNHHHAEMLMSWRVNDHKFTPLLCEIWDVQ
Chain of Retinoic acid receptor RXR-alpha (Homo sapiens) (P19793 whole entry, looked up, the tested form may be a part): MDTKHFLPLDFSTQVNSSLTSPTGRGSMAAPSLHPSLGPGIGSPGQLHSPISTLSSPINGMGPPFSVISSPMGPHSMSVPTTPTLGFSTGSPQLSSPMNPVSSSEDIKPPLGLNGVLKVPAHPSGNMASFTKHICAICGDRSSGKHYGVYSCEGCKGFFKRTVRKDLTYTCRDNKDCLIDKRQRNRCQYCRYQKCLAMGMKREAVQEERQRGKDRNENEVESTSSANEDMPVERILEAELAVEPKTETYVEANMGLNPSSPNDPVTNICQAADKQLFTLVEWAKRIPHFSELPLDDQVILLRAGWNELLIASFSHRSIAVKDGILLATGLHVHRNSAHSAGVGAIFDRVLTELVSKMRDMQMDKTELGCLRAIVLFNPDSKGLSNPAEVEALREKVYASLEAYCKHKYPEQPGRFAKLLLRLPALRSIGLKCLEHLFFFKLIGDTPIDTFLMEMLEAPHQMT
Chain of mouse Estrogen Receptor alpha (Era), Esr1 (gene 13982) (P19785 whole entry, looked up): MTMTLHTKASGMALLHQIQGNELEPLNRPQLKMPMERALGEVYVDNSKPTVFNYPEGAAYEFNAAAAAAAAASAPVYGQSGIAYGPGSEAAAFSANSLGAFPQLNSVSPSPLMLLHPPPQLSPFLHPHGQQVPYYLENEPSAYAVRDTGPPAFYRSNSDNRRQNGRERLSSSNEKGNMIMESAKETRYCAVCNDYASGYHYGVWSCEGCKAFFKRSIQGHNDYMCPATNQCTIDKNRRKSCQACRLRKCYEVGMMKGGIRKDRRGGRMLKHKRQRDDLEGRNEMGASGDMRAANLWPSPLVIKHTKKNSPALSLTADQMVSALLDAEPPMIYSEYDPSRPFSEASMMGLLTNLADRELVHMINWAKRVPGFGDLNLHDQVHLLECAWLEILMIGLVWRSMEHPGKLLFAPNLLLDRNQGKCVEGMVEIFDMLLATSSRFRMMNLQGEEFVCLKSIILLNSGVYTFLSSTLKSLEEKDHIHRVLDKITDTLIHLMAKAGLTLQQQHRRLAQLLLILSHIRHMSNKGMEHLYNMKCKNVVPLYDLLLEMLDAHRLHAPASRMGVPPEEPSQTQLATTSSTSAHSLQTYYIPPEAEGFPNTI
Chain of Agonist Androgen Response Element (ARE), AR (gene 367) (P10275 whole entry, looked up): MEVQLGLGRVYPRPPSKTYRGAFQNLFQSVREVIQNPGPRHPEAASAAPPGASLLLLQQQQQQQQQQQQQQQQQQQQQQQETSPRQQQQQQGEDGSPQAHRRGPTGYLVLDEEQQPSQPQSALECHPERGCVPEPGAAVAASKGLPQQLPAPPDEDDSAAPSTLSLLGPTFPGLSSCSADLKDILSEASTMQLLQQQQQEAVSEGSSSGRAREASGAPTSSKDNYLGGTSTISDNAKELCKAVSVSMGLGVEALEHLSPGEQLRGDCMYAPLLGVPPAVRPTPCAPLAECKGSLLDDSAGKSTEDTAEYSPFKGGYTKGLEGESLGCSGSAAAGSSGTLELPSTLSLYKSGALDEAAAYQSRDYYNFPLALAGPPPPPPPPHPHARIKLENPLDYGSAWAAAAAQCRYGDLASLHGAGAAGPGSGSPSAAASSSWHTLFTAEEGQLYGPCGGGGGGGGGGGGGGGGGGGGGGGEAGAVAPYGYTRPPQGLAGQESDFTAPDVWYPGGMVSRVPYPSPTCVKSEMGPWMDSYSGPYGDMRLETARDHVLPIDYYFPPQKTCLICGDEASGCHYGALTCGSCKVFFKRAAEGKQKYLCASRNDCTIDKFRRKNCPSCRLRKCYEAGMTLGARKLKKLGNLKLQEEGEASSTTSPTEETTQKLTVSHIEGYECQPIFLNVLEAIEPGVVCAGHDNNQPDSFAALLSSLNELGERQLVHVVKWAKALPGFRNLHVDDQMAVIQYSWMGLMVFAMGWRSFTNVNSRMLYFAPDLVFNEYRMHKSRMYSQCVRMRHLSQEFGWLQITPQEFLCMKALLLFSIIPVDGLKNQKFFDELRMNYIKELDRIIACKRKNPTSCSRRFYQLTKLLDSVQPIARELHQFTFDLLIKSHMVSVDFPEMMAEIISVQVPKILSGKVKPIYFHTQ

Take `CC(C)(C)c1cc(/C=C2\SC(N)=NC2=O)cc(C(C)(C)C)c1O`: the result in experiment [1], in experiment [2], in experiment [3], in experiment [4], in experiment [6] and in [7] was inactive. The compound was called inactive in experiment [8], in experiment [9], in experiment [10], in [11], in [13] and in experiment [15]. In addition, the AC50 in experiment [5] was 50 µM (active); in experiment [8], 77.1 µM (active); in [9] it was 66 µM (active); in experiment [12], 754 nM (active); in experiment [14] it was 866 nM (active).

As for `O=C(OCCCCCCOC(=O)c1ccccc1)c1ccccc1`, the compound was called inactive in [16], in [3], in [4], in experiment [5] and in experiment [6]. Besides, the AC50 in experiment [17] is 50 µM (active).

`O=C(Nc1ccc(Cl)cc1)Nc1ccc(Cl)c(Cl)c1`: the compound was called inactive in [16], in experiment [1], in [2], in experiment [3], in experiment [4] and in experiment [17]. In addition, the outcome in experiment [5], in [7], in experiment [8], in [9], in experiment [19] and in [12] was inactive. For the same compound, the call in experiment [13] and in [15] was inactive. Moreover, the AC50 in [18] was 336 nM (active); in [6] it was 12.5 µM (active); in experiment [10], 599 nM (active); in experiment [11] it was 0.5 µM (active); in experiment [14], 417 nM (active).

Turning to `O=C1c2ccccc2C(=O)N1CCc1noc(-c2ccc(CN3CCCCCC3)s2)n1`, the AC50 in experiment [20] was 9.05 µM (active); in [16], 6.14 µM (active); in [11], 4.81 µM (active). Besides, the result in experiment [3], in experiment [4], in [8] and in experiment [9] was inactive.

`Cc1ncc(CO)c(CO)c1O`: the result in [17], in experiment [5], in experiment [6], in [7], in experiment [8] and in [9] was inactive.

Regarding `Cc1c2ccccc2c(C)c2c1ccc1ccccc12`, the outcome in experiment [2], in experiment [3], in experiment [4], in experiment [5], in experiment [6] and in experiment [8] was inactive. The call in [9], in [10], in experiment [11], in [19], in experiment [12] and in experiment [13] was inactive. Besides, the compound was classed as inactive in experiment [14] and in experiment [15]. For the same compound, the AC50 in experiment [17] is 14.3 µM (active).

`CCCCOC(=O)CC(CC(=O)OCCCC)(OC(C)=O)C(=O)OCCCC`: the result in experiment [2], in experiment [5], in [6], in [8] and in experiment [9] was inactive. Further, the AC50 in experiment [17] was 9.51 µM (active).

`O=c1ccc2ccccc2o1`: the call in [2], in [3], in [4], in experiment [17], in experiment [6] and in experiment [7] was inactive. The result in [8] and in [9] was inactive.

`Cc1oc2c(NC(=O)c3c(Cl)cccc3Cl)cccc2c1C(C)(C)O`: the call in experiment [3], in experiment [4], in experiment [17], in experiment [8], in experiment [9] and in experiment [12] was inactive. The compound was classed as inactive in experiment [13]. The AC50 in [5] is 13.5 µM (active); in experiment [6] it was 12.6 µM (active); in experiment [10] it was 3010 nM (active); in [11], 1.42 µM (active); in experiment [14] it was 2530 nM (active).

Broadly, the AC50 is the concentration at which the activity in the assay is half-maximal.

These data come from PubChem BioAssay (EPA / NIEHS).
